Measurements: PubChem BioAssay (EPA / NIEHS)
The source made the active and inactive calls. The calls were made as follows: active = hit-call score of the fitted dose curve at least 0.9, where 1 is the maximum; inactive = score below 0.9.

What was measured:
[1] = target: Transcription factor E2F1 (Homo sapiens) (UniProt Q01094); experiment: ATG_E2F_CIS: Attagene CIS-FACTORIAL HepG2 Assay for human E2F Transcription Factor 1 (AID 2282935); conditions: HepG2 Attagene cis-reporter, E2F reporter RNA transcripts; actives raise or lower the signal
Sequence of Transcription factor E2F1 (Homo sapiens) (Q01094 whole entry, looked up): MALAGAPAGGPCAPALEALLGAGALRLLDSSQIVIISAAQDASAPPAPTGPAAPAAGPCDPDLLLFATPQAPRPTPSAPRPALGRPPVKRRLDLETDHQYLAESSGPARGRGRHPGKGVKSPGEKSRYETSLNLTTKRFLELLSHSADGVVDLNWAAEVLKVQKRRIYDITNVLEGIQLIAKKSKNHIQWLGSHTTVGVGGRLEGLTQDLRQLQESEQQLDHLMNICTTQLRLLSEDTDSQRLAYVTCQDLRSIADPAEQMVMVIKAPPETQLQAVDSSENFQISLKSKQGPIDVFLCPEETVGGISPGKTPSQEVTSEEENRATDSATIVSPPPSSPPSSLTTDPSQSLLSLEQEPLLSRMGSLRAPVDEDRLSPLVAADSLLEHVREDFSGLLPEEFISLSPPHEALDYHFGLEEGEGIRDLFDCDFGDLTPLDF
Procedure, shortened: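 Measures reporter transcript levels via RT-PCR with capillary electrophoresis detection in HepG2 cells harboring cis-regulated reporter units; 24 h post-dose; bidirectional curve fitting with DMSO as baseline.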

[2] = ATG_E_Box_CIS: Attagene CIS-FACTORIAL HepG2 Assay for human Enhancer Box (E-box) (AID 2282936); conditions: HepG2 E-box cis-reporter transcription, actives raise or lower the signal
Procedure, shortened: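 First, HepG2 cells receive multiple cis-regulated reporter constructs by transient transfection. Next, chemicals are applied for 24 h. Finally, reporter mRNA is quantified via RT-PCR and capillary electrophoresis, with DMSO as baseline.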

[3] = ATG_M_61_CIS: Attagene CIS-FACTORIAL HepG2 Assay for M61 Transcription Factor (Internal Marker) (AID 2282937); conditions: HepG2 Attagene CIS-FACTORIAL M61 internal marker reporter; actives raise or lower the signal
Procedure, shortened: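 Human liver HepG2, transient MRTU transfection (cis promoter elements), 24 h compound. Total RNA → oligo(dT) RT → PCR → FAM label → HpaI → CE. Internal background marker; bidirectional fitting, DMSO = baseline.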

[4] = ATG_EGR_CIS: Attagene CIS-FACTORIAL HepG2 Assay for human Early Growth Response 1 (EGR1) (AID 2282938); conditions: HepG2 Attagene CIS-FACTORIAL EGR reporter mRNA; actives raise or lower the signal
Procedure, shortened: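 Transient transfection of human HepG2 with multiple cis-regulated reporter units, chemical exposure 24 h, total RNA isolated. Reverse transcription, PCR, fluorescent labelling and capillary electrophoresis quantify reporter transcripts; activity fitted bidirectionally against DMSO.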

[5] = ATG_M_19_CIS: Attagene CIS-FACTORIAL HepG2 Assay for M19 Transcription Factor (Internal Marker) (AID 2282939); conditions: HepG2 Attagene CIS-FACTORIAL M19 internal marker reporter; actives raise or lower the signal
Procedure, shortened: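 Internal marker readout, fitted in both directions against DMSO, from HepG2 cells carrying transfected cis-element reporter constructs; RT-PCR and capillary electrophoresis of reporter mRNA after 24 h exposure.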

[6] = ATG_ERE_CIS: Attagene CIS-FACTORIAL HepG2 Assay for Estrogen Response Element (ERE) (AID 2282940); conditions: HepG2 ERE cis-reporter, Attagene RNA transcript; actives raise or lower the signal
Procedure, shortened: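 After 24 h compound treatment, RNA from transfected HepG2 cells was reverse-transcribed, reporter cDNA PCR-amplified, FAM-labelled, HpaI-cut and resolved by capillary electrophoresis. ERE-driven cis reporter transcripts reflect endogenous factors; gain or loss scored against DMSO.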

[7] = ATG_Ets_CIS: Attagene CIS-FACTORIAL HepG2 Assay for human Erythroblast Transformation Specific (ETS) (AID 2282941); conditions: HepG2 ETS cis-reporter transcription, actives raise or lower the signal
Procedure, shortened: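 HepG2 cells transiently transfected with cis-promoter reporter transcription units were dosed for 24 h; reporter mRNA was measured by RT-PCR, 6-FAM primer extension, HpaI digestion and capillary electrophoresis, with bidirectional fitting against DMSO baseline.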

[8] = target: Hepatocyte nuclear factor 3-beta (Homo sapiens) (UniProt Q9Y261); experiment: ATG_FoxA2_CIS: Attagene CIS-FACTORIAL HepG2 Assay for human Forkhead box A2 (FOXA2) (AID 2282942); conditions: HepG2 cis-reporter transcription factor activity, 24 h; actives raise or lower the signal
Sequence of Hepatocyte nuclear factor 3-beta (Homo sapiens) (Q9Y261 whole entry, looked up): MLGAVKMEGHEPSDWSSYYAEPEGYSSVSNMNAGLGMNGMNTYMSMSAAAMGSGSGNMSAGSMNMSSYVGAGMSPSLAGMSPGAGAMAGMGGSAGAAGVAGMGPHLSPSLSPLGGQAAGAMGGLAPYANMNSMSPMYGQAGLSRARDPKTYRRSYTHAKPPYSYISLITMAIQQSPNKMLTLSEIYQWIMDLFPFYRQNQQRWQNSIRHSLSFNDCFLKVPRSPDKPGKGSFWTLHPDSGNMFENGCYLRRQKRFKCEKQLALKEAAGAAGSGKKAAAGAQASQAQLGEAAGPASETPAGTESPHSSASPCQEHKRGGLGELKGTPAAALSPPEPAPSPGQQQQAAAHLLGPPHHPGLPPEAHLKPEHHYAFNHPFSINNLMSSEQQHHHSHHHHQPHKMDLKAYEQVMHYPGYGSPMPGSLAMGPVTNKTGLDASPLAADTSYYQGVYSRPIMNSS
Procedure, shortened: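 Transient MRTU transfection of HepG2 liver cells; 24 h treatment; total RNA → oligo(dT) RT → PCR → FAM primer extension → HpaI cut → CE. Bidirectional fit vs DMSO.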

[9] = ATG_FoxO_CIS: Attagene CIS-FACTORIAL HepG2 Assay for human Forkhead box O (FoxO) (AID 2282943); conditions: HepG2 Attagene cis-reporter, FoxO element, mRNA; actives raise or lower the signal
Procedure, shortened: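 Transfected HepG2 reporter cells exposed to test chemical for 24 h; reporter RNA measured by reverse transcription, PCR and fluorescent capillary electrophoresis; curves fitted for increases and decreases against DMSO.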

[10] = ATG_GATA_CIS: Attagene CIS-FACTORIAL HepG2 Assay for human GATA Binding Protein (AID 2282944); conditions: HepG2 GATA cis-element reporter, Attagene multiplex mRNA; actives raise or lower the signal
Procedure, shortened: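 Reporter transcripts from a GATA cis-regulated unit, among multiplexed reporters in transfected HepG2 cells, were measured by RT-PCR with capillary electrophoresis after 24 h dosing. Induction or loss scored relative to DMSO.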

[11] = ATG_GLI_CIS: Attagene CIS-FACTORIAL HepG2 Assay for human Zinc Finger Protein GLI1 (AID 2282945); conditions: HepG2, Attagene cis-factorial reporter mRNA, GLI element; actives raise or lower the signal
Procedure, shortened: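 Transiently transfected HepG2 cells report endogenous transcription factor activity via cis-element-driven reporter units. After 24 h compound exposure, reporter mRNA was measured by RT-PCR with capillary electrophoresis; bidirectional fitting against DMSO baseline.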

[12] = target: Bile acid receptor (Homo sapiens) (UniProt Q96RI1); experiment: ATG_IR1_CIS: Attagene CIS-FACTORIAL HepG2 Assay for human Nuclear Receptor Subfamily 1 Group H Member 4 (NR1H4), IR1 submotif (AID 2282946); conditions: IR1 reporter transcription, actives raise or lower the signal
Sequence of Bile acid receptor (Homo sapiens) (Q96RI1 whole entry, looked up): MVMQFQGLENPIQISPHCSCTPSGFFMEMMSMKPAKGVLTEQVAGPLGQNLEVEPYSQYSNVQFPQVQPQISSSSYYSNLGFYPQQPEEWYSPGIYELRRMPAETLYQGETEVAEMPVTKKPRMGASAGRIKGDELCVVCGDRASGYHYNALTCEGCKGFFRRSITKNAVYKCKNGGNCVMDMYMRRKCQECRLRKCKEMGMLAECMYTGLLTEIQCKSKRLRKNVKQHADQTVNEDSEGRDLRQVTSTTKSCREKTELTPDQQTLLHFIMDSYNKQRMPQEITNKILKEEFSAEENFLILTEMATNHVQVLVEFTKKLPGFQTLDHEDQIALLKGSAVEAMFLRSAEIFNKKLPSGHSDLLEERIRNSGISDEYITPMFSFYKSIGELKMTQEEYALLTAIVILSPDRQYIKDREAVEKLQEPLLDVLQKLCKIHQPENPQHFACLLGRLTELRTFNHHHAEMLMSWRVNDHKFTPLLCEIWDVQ
Procedure, shortened: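 HepG2 cells transiently transfected with multiple cis-promoter-driven reporter units to measure endogenous transcription factor activity; 24 h exposure. Reporter mRNA read by RT-PCR, FAM labelling, HpaI digestion and capillary electrophoresis. Bidirectional fit versus DMSO.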

[13] = ATG_GRE_CIS: Attagene CIS-FACTORIAL HepG2 Assay for human Glucocorticoid Response Elements (GRE) (AID 2282947); conditions: HepG2 GRE cis-reporter, Attagene multiplex mRNA; actives raise or lower the signal
Procedure, shortened: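 Endogenous transcription factor activity is read through cis-element reporter constructs transiently transfected into HepG2 cells. After 24 h treatment, labelled RT-PCR products are resolved by capillary electrophoresis; DMSO sets baseline for bidirectional curve fitting.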

[14] = ATG_ISRE_CIS: Attagene CIS-FACTORIAL HepG2 Assay for human Interferon Regulatory Factor 1 (IRF1) binding to an Interferon-Stimulated Response Element (ISRE) (AID 2282948); conditions: HepG2 ISRE cis-reporter (Attagene), mRNA transcription readout; actives raise or lower the signal
Procedure, shortened: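 HepG2 cells transiently transfected with multiplexed cis-promoter reporter units; after 24 h compound exposure, reporter mRNA quantified by RT-PCR, FAM labelling, HpaI digestion and capillary electrophoresis. Bidirectional fit versus DMSO baseline.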

[15] = ATG_M_32_CIS: Attagene CIS-FACTORIAL HepG2 Assay for M32 Transcription Factor (Internal Marker) (AID 2282949); conditions: HepG2 Attagene cis-factorial M32 reporter, mRNA; actives raise or lower the signal;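 also: background control marker of the multiplexed CIS panel rather than a real target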
Procedure, shortened: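 Internal background marker read-out: RT-PCR/capillary electrophoresis fluorescence of reporter transcripts from transiently transfected HepG2 cells after 24 h chemical exposure. Activity fitted bidirectionally relative to DMSO negative control.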

[16] = ATG_M_06_CIS: Attagene CIS-FACTORIAL HepG2 Assay for M06 Transcription Factor (Internal Marker) (AID 2282950); conditions: HepG2 Attagene CIS-FACTORIAL M06 internal marker reporter; actives raise or lower the signal
Procedure, shortened: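 Serves as a background control readout. Transfected HepG2 exposed to compounds for 24 h, then reporter transcripts quantified by fluorescent RT-PCR and capillary electrophoresis. Both directions fitted against DMSO baseline.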

[17] = target: Hypoxia-inducible factor 1-alpha (Homo sapiens) (UniProt Q16665); experiment: ATG_HIF1a_CIS: Attagene CIS-FACTORIAL HepG2 Assay for human Hypoxia Inducible Factor 1 (HIF1A) (AID 2282951); conditions: HepG2 Attagene cis-factorial HIF1a reporter transcription; actives raise or lower the signal
Sequence of Hypoxia-inducible factor 1-alpha (Homo sapiens) (Q16665 whole entry, looked up, the tested form may be a part): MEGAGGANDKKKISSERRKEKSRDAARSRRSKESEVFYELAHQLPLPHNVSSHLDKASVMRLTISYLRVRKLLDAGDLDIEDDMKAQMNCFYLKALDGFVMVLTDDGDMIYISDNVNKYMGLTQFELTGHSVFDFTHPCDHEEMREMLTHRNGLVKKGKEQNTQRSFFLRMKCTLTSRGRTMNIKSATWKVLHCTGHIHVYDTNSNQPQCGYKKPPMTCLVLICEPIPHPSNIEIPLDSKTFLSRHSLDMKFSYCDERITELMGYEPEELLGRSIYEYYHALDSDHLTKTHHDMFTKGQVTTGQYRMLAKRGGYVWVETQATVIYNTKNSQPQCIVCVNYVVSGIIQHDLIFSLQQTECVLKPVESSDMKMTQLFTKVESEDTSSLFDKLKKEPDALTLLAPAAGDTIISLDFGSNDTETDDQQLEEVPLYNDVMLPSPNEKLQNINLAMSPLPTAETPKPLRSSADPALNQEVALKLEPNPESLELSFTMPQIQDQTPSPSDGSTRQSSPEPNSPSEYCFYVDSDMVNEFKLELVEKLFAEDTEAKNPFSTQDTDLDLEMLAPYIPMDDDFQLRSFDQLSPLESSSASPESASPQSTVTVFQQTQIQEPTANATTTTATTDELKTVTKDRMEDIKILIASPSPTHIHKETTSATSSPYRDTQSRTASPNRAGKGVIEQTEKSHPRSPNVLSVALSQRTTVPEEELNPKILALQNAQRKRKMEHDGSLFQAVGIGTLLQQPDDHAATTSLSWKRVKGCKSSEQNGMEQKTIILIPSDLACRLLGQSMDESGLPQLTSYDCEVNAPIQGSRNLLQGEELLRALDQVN
Procedure, shortened: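 Transient MRTU transfection of human HepG2 liver cells, 24 h compound treatment, then total RNA isolation, oligo(dT) reverse transcription, PCR amplification, fluorescent labelling and capillary electrophoresis of reporter fragments. Gain or loss relative to DMSO.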

[18] = target: Hepatocyte nuclear factor 6 (Homo sapiens) (UniProt Q9UBC0); experiment: ATG_HNF6_CIS: Attagene CIS-FACTORIAL HepG2 Assay for human Hepatocyte Nuclear Factor 6 (HNF6) (AID 2282952); conditions: HepG2 Attagene cis-factorial HNF6 reporter transcription; actives raise or lower the signal
Sequence of Hepatocyte nuclear factor 6 (Homo sapiens) (Q9UBC0 whole entry, looked up): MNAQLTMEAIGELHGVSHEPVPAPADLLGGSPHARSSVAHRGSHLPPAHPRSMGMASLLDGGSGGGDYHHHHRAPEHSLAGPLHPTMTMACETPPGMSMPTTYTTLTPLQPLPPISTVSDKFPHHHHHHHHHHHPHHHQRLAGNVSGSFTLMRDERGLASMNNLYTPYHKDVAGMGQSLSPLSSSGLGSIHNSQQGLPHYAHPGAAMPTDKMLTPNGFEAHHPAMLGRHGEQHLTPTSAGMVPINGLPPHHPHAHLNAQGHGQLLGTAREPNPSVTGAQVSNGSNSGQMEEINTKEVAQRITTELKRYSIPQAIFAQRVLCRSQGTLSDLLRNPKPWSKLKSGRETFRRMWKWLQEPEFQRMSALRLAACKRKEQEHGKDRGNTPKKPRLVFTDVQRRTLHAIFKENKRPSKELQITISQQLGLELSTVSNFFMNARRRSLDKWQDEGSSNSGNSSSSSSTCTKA
Procedure, shortened: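 HepG2 cells transiently transfected with cis-element-driven multiple reporter transcription units, dosed 24 h; reporter mRNA quantified by RT-PCR, FAM primer extension, HpaI digestion and capillary electrophoresis; bidirectional fit versus DMSO baseline.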

[19] = target: Heat shock factor protein 1 (Homo sapiens) (UniProt Q00613); experiment: ATG_HSE_CIS: Attagene CIS-FACTORIAL HepG2 Assay for human Heat Shock Transcription Factor 1 (HSE) (AID 2282953); conditions: HepG2 HSE cis-reporter, Attagene RNA transcription; actives raise or lower the signal
Sequence of Heat shock factor protein 1 (Homo sapiens) (Q00613 whole entry, looked up): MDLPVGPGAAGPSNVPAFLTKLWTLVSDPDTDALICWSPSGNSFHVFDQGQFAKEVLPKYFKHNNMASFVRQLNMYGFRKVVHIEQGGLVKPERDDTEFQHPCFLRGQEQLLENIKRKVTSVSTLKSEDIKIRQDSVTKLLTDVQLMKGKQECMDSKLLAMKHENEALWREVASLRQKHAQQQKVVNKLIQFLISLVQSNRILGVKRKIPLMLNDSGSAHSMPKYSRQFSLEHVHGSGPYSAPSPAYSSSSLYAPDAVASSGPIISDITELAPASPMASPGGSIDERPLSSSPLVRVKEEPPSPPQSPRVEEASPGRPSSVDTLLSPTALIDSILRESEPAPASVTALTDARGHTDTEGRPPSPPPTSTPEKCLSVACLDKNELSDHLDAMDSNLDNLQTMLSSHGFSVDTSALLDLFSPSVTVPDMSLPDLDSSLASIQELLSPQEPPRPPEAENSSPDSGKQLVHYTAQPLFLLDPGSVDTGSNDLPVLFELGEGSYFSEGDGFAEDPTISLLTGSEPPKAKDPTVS
Procedure, shortened: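 Endogenous transcription factor activity in transiently transfected HepG2, read as reporter mRNA by RT-PCR with fluorescent capillary electrophoresis after 24 h. Gain or loss of signal fitted versus DMSO baseline.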

[20] = ATG_MRE_CIS: Attagene CIS-FACTORIAL HepG2 Assay for human Metal Responsive Element (MRE) (AID 2282954); conditions: HepG2 MRE cis-reporter transcription, Attagene multiplex; actives raise or lower the signal
Procedure, shortened: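 Fluorescent reporter fragments separated by capillary electrophoresis give mRNA induction for the MRE unit after 24 h treatment of transfected HepG2 cells. Endogenous transcription-factor activity is read; DMSO serves as negative control and baseline.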

Measured: AC50

CC1OC(=O)C(C)OC1=O (stereo unspecified)
active: [17] 26.6 µM
inactive: all other assays above

COc1nccnc1CC(C)C
inactive: all assays above

O=C1CCCN1C1CCCCC1
not listed: [20]
inactive: all other assays above

O=C(O)c1ccc2c(c1)C(=O)OC2=O
not listed: [18]
inactive: all other assays above

Clc1cccnc1
not listed: [19]
inactive: all other assays above

CCC1(C)C(=O)N(Cl)C(=O)N1Cl (stereo unspecified)
active: [4] 34.5 µM | [9] 29.8 µM | [14] 49.4 µM | [20] 61.4 µM
not listed: [19]
inactive: all other assays above

CCCCC1C(=O)N(c2ccccc2)N(c2ccccc2)C1=O
inactive: all assays above
